# In PubChem BioAssay AID588342 (National Center for Advancing Translational Sciences (NCATS), 2011):
# In all, about 360,000 compounds went through this assay and about 25,000 (6.9%) were called active. Where a call stands in place of a potency, no number is given. About 9% were inconclusive and are not listed. The sample holds actives, similar compounds and a random draw of the others, so the mix is not that of the screen. The call rests on the fitted dose curve; in most records, active means well fitted inhibition curve with a large enough effect; inconclusive means small, poorly fitted or top-dose-only effect; inactive means flat fitted curve, though single readings scatter.
# Target: Luciferin 4-monooxygenase (Photinus pyralis) (UniProt P08659)
# Experiment: qHTS profiling assay for firefly luciferase inhibitor/activator using purifed enzyme and Km concentrations of substrates (counterscreen for miR-21 project); further: nearly all actives have a fitted effect of over 55% in size
# Conditions: purified FLuc, luminescence inhibition; series mostly up to 57.5 µM
# Outline: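 Purified P. pyralis luciferase (10nM final) with 10uM D-luciferin and 10uM ATP (Km levels) in 50mM Tris acetate pH 7.5, 10mM Mg acetate, 0.01% Tween-20, 0.05% BSA; qHTS 6-point titration, ~60 µM downward; luminescence read.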
# Potency means the concentration at half of the fitted maximal effect.
# Chain of Luciferin 4-monooxygenase (Photinus pyralis) (P08659 whole entry, looked up): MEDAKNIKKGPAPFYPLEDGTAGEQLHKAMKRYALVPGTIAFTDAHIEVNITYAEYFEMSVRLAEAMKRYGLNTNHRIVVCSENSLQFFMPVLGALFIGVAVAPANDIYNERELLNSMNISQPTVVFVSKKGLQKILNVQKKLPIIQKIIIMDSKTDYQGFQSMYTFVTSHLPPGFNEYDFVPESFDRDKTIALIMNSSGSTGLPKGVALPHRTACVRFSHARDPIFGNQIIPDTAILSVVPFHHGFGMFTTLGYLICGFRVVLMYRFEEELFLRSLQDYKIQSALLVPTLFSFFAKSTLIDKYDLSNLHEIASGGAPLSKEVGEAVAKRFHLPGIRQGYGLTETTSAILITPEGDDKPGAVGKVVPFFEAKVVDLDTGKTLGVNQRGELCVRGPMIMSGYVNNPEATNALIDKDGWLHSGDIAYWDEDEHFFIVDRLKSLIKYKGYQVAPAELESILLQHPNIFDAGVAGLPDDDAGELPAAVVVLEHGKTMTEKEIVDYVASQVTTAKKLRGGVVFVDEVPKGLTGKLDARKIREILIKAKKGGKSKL
row,SMILES,Potency
1,Cc1c(C)n(Cc2ccc(Cl)cc2)c2ccc(C(=O)NCCc3ccc(S(N)(=O)=O)cc3)cc12,inactive
2,CC1=NNC(=O)C1CCC(=O)N/N=C\c1ccc(Cl)c(Cl)c1 (stereo not given),inactive
3,Brc1ccccc1C1N=C(c2ccccc2)NO1 (stereo not given),19 µM (active)
4,Cc1ccc(NC(=O)CNCc2ccccn2)cc1S(=O)(=O)N(C)C,inactive
5,Cc1cccc(NC(=O)c2nnn(CC(=O)Nc3ccc(C(C)C)cc3)c2N)c1C,inactive
6,COc1ccc(CC(=O)Nc2ccc3c(c2)CCC3)cc1S(=O)(=O)N1CCOCC1,inactive
7,COc1cc2nc(NCC(C)c3ccccc3)n3nc(-c4ccccc4)nc3c2cc1OC (stereo not given),inactive
8,CC(C)CC(=O)NC(=S)NNC(=O)c1cccc([N+](=O)[O-])c1,inactive
9,COc1cccc(NC(=O)CS(=O)(=O)c2cn(CC(=O)N3CCOCC3)c3ccccc23)c1,inactive
10,O=C(NC1CCCC1)c1cc(-c2ccccc2)on1,5.36 µM (active)
11,O=C1N=C(N2CCOCC2)CS1,inactive
12,CCCc1cc(=O)oc2c(C)c(OCC(=O)Nc3ccccn3)ccc12,1.69 µM (active)
13,COc1ccccc1C(=O)Oc1ccc(N2C(=O)CCC2=O)cc1,inactive
14,CCOc1ccc(CCNC(=O)CN(c2ccc(C)cc2)S(=O)(=O)N(C)C)cc1OCC,inactive
15,CC(=O)c1c(C)[nH]c(C(=O)OCC(=O)Nc2c(C)cccc2C)c1C,inactive
16,Cc1ccc(CN2C(=O)SC(Nc3ccccc3)C2=O)cc1 (stereo not given),inactive
17,Cn1nnnc1SCCNCc1ccc(Cl)c(Cl)c1,inactive
18,Cc1cc(C)cc(NC(=O)NC2CCN(CC(=O)Nc3cccc(Cl)c3C)CC2)c1,inactive
19,Cc1nn(-c2ccccc2)c(C)c1NC(=O)CCl,inactive
20,O=C(Nc1ccc(Br)cc1)c1ccc(Br)c(S(=O)(=O)NCc2ccccc2)c1,inactive
21,CCn1c(CNC(=O)c2ccccc2)nnc1SCC(=O)N1CCN(c2ccccc2)CC1,inactive
22,COc1ccc(NC(=O)c2ccco2)cc1NC(=O)c1ccc(C#N)cc1F,inactive
23,CCOC(=O)C1CCCN(C(=O)c2ccc(C)c(S(=O)(=O)N3CCCCC3)c2)C1 (stereo not given),inactive
24,CC1Cc2cc(S(=O)(=O)CCC(=O)NCc3ccc(Cl)cc3)ccc2N1C(=O)C1CC1 (stereo not given),inactive
25,COc1ccccc1-c1nn(Cc2ccccc2)cc1C(=O)N1CCN(c2ncccn2)CC1,inactive

row,SMILES,Potency
1,COc1ccc(Nc2ncc(F)c(N3CCOCC3)n2)cc1,2.39 µM (active)
2,O=C(Nc1cccc2cccnc12)c1cccc(N2C(=O)CCC2=O)c1,13.5 µM (active)
3,Cc1cccc(C(=O)Nc2ccc(-c3nc4ccccc4s3)c(C)c2)c1,2.69 µM (active)
4,C/C(=N\OCC(=O)O)c1ccc(Cl)cc1,inactive
5,CC(=O)Nc1cccc(-c2csc(Nc3cccc(C)n3)n2)c1,2.39 µM (active)
6,CC(C)(C)c1ccc(OC2=CS(=O)(=O)c3ccccc32)cc1,15.1 µM (active)
7,Cc1ccc(C(=O)NNC(=O)c2ccncc2)cc1S(=O)(=O)N1CCCCC1,inactive
8,Cc1c(CCC(=O)O)c(=O)oc2c(C)c(OCc3ccccc3Cl)ccc12,inactive
9,CCNC(=O)c1cccc(NC(=O)C2CC(=O)N(CCc3ccccc3)C2)c1 (stereo not given),inactive
10,Cc1ccc(S(=O)(=O)c2nc(-c3ccco3)oc2SCC(=O)Nc2ccc(F)cc2)cc1,inactive
11,O=C(Nc1cccc(OCC(=O)N2CCOCC2)c1)C1CCCCC1,inactive
12,COc1ccccc1CNS(=O)(=O)c1cc(Br)cc2c1N(C(C)=O)C(C)C2 (stereo not given),inactive
13,Cc1ccc(CN2CCCn3nc(C(=O)NCc4ccccc4Cl)cc3C2=O)cc1,inactive
14,Cc1cc(C(=O)OCC(=O)Nc2nnc(C(C)C)s2)c2ccccc2n1,inactive
15,COc1cc(/C=N/Nc2nc3ccccc3s2)ccc1O,2.39 µM (active)
16,CCOC(=O)c1ccc(NC(=O)C2CC(=O)NC(=Nc3ccc(C)c(C)c3)S2)cc1 (stereo not given),inactive
17,COC(=O)CC1Oc2ccccc2-n2cc(-c3ccccc3)nc21 (stereo not given),inactive
18,NC(=O)Cn1cc(/C=N\NS(=O)(=O)c2ccccc2)c2ccccc21,inactive
19,Cc1ccccc1N1CCN(Cc2nc(Cc3ccccc3F)no2)CC1,inactive
20,O=C(CSc1nc2nccnc2c(=O)n1CCc1c[nH]c2ccccc12)Nc1ccccc1F,inactive
21,Cc1sc2ncnc(N3CCC(C(=O)NNC(=O)c4ccc(F)cc4)CC3)c2c1C,inactive
22,NS(=O)(=O)c1ccc(NC(=O)/C=C/c2ccccc2Cl)cc1,inactive
23,COc1ccc(CC(=O)NCC(=O)N/N=C/c2cc(Br)ccc2OC)cc1,inactive
24,Cc1cc(=O)oc2cc(OCC(=O)Nc3nnc(C4CC4)s3)ccc12,inactive
25,COCC(=O)Nc1nnc(COc2ccccc2)s1,inactive

row,SMILES,Potency
1,COc1ccc(OC)c(NC(=O)CSC2=Nc3ccccc3C3=NC(CC(=O)NCc4ccc(F)cc4)C(=O)N23)c1 (stereo not given),inactive
2,O=C1c2cccnc2C(Nc2ccc(S(=O)(=O)N3CCCCCC3)cc2)N1Cc1ccccc1 (stereo not given),inactive
3,CCC(C)NC(=O)c1c(N)n(/N=C/c2cccs2)c2nc3ccccc3nc12 (stereo not given),3.01 µM (active)
4,CCOc1cccc(/C=N/N2C(=O)CSC2=S)c1O,21.3 µM (active)
5,Cc1cc(C(=O)Nc2nnc(C3CC3)s2)c(C)s1,13.5 µM (active)
6,Cc1nc2ccc(NC(=O)C(F)(F)F)cc2o1,inactive
7,CCN1C(=O)/C(=C2/Sc3ccccc3N2CCCS(=O)(=O)O)SC1=S,inactive
8,O=C(CC1CCCCC1)NCc1ccccc1,inactive
9,O=C1CC[C@H](O)CCN1[C@H](CSc1ccc(Br)cc1)Cc1ccccc1,inactive
10,Cc1cccc(NS(=O)(=O)c2cc(Cl)ccc2Cl)n1,inactive
11,CC(C)(C)NC(=O)CSc1nnc(NC(=O)CCc2ccccc2)s1,inactive
12,O=C(CN1CCN(Cc2ccc(Cl)cc2)C1=O)NCc1ccc(F)cc1,inactive
13,O=C(O)c1ccc(/C=N/NC(=O)c2ccc(Br)cc2)cc1,15.1 µM (active)
14,CC(=O)c1ccc2c(c1)OCCOCCOc1ccc(C(C)=O)cc1OCCOCCO2,inactive
15,CCOc1ccc2[nH]c(C(=O)N/N=C/c3cccc(OC)c3OC)cc2c1,15.1 µM (active)
16,COc1ccccc1NC(=O)COc1ccc(C(=O)OCC(=O)N(C(C)C)C(C)C)cc1OC,inactive
17,Cc1ccc(CSc2nc3cccnc3n2Cc2ccc(C(=O)NC3CC3)cc2)cc1,0.379 µM (active)
18,C/C(=N/NC(=O)c1cc(Cl)ccc1O)C12CC3CC(CC(C3)C1)C2,15.1 µM (active)
19,Cc1cccc(N2CCN(C3=C(c4ccccc4)C(=O)c4ccccc43)CC2)c1C,inactive
20,COc1ccc(/C=C2\SC(=O)N(CCC(=O)NCCCn3ccnc3)C2=O)cc1,13.5 µM (active)
21,CCC(=O)c1c[nH]c(C(=O)NCC2CCCO2)c1 (stereo not given),inactive
22,COC(=O)C1CCN(C(=O)c2ccc3oc(Cc4ccc(Cl)cc4)nc3c2)CC1,inactive
23,Cn1cncc1COC(=O)c1ccc(Cl)cc1,inactive
24,COc1ccc(C2CC(c3ccc(C)cc3)Nc3ncnn32)cc1 (stereo not given),inactive
25,CS(=O)(=O)N1CCN(C(=O)Cc2ccccc2)CC1,inactive

row,SMILES,Potency
1,COc1ccccc1OCc1ccc(C(=O)N2CCN(C)CC2)o1,inactive
2,O=C1Cc2cc(S(=O)(=O)Nc3ccc(OC(F)(F)F)cc3)cc3c2N1CCC3,inactive
3,Cc1cc(N/N=C\c2ccc(Br)cc2)nc(-n2nc(C)cc2C)n1,inactive
4,COC(=O)c1cc(NC(=O)c2ccco2)ccc1N1CCOCC1,inactive
5,COc1cc(NC(=O)CN2CCN(S(=O)(=O)c3ccc(Br)cc3)CC2)cc(OC)c1,inactive
6,CCNC(=O)c1ccc(OCC(=O)Nc2ccc(F)cc2)c(OC)c1,inactive
7,CCOc1ccc(N(CC)S(=O)(=O)N2CCCC(C(=O)NCc3ccc(Cl)cc3)C2)cc1 (stereo not given),inactive
8,C[C@@H]1NC(=O)[C@@]2(C)[C@@H](c3ccccc3)[C@H]3COc4ccccc4[C@@H]3N2C1=O,inactive
9,Cc1cccc(NC(=O)CSc2nc3c(oc4ccccc43)c(=O)n2-c2ccc(F)cc2)c1,inactive
10,CCc1cnc2c(c1SCC(=O)N1CCC(C)CC1)c(=O)n(C)c(=O)n2C,inactive
11,O=C(NCCc1c[nH]c2ccccc12)C1CCN(Cc2ccc(Br)cc2)CC1,inactive
12,COc1ccc(CNC(=O)CCc2c(C)nn(-c3ccc(N4CCCC4)nn3)c2C)cc1,inactive
13,Nc1nc(SCC(=O)NCCN2CCOCC2)nc2sc3c(c12)CCC3,inactive
14,COC(=O)CC1=NN(c2nc(C)cc(C)n2)C(=O)C1,inactive
15,COc1ccc(NS(=O)(=O)c2cccc3nsnc23)cc1Cl,inactive
16,COc1cccc(COc2ccc(N(C)S(=O)(=O)c3ccccc3)cc2)c1,inactive
17,COc1ccc(-c2c(C)c3ccc(O)c(CN4CCCC4)c3oc2=O)cc1OC,inactive
18,CCOc1ccc(NC(=S)N2CCCCCC2)cc1,inactive
19,COc1cc(OC)c(NC(=O)N2CC3CCCN3c3ccccc32)cc1Cl (stereo not given),inactive
20,COc1ccccc1CNC(=O)c1cc(=O)c2ccccc2o1,inactive
21,CCOc1ccc2nc(N3CCCC(C(=O)Nc4cc(C)ccc4C)C3)sc2c1 (stereo not given),2.39 µM (active)
22,CCc1ccccc1NS(=O)(=O)c1ccc2nc(-c3ccccc3)[nH]c2c1,inactive
23,COc1cc(-c2noc(C3CCCN(S(=O)(=O)c4cccc(Cl)c4)C3)n2)cc(OC)c1OC (stereo not given),inactive
24,Cc1nnc(NC(=O)c2ccc3nccnc3c2)s1,15.1 µM (active)
25,CC(C)(C)NC(=O)CSC(=Nc1ccccc1F)NC#N,inactive
